Assay results taken from PubChem BioAssay (NCI).
About 83,000 compounds went through this panel and 20% of them were active in at least one assay; those are over-represented in the sample as a whole.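 Negative percent growth values reflect cell death: -40 means 40% of the cells present at the start died, and -100 means all died.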 Unmarked numbers belong to inactive results. Calls of active or inactive are those of the source. Rule for the calls: active = growth percent below 10; inactive = the rest.

Tests used:
Test in all cases: NCI-60 one-dose screen, 48 h (100 = growth as untreated, 0 = no growth, -100 = all killed)
Conditions in all cases: 10 µM unless noted
SR leukemia = system: SR leukemia
RPMI-8226 leukemia = system: RPMI-8226 leukemia
OVCAR-8 ovarian = system: OVCAR-8 ovarian
OVCAR-5 ovarian = system: OVCAR-5 ovarian
OVCAR-4 ovarian = system: OVCAR-4 ovarian
SK-OV-3 ovarian = system: SK-OV-3 ovarian
IGROV1 ovarian = system: IGROV1 ovarian
OVCAR-3 ovarian = system: OVCAR-3 ovarian
HS 578T breast = system: HS 578T breast
NCI/ADR-RES ovarian = system: NCI/ADR-RES ovarian

Row | Structure (SMILES) | growth (SR leukemia) | growth (RPMI-8226 leukemia) | growth (OVCAR-8 ovarian) | growth (OVCAR-5 ovarian) | growth (OVCAR-4 ovarian) | growth (SK-OV-3 ovarian) | growth (IGROV1 ovarian) | growth (OVCAR-3 ovarian) | growth (HS 578T breast) | growth (NCI/ADR-RES ovarian)
1 | Cc1cc(=O)n(C(=O)Nc2ccccc2Cl)c2cc(O)ccc12 | 112% | 97.8% | 95.5% | 102% | 107% | 95% | 104% | 106% | 98.7% | 99.9%
2 | CN(C)CCNC(=O)c1cc2c3cc(Cl)ccc3[nH]c2c2ncccc12 | -17.6% (active) | -11% (active) | 19% | 32.7% | 34.1% | 46.1% | 20.9% | 0.195% (active) | 24.2% | 25.3%
3 | NS(=O)(=O)c1ccccc1NC(=O)Nc1nc2ccccc2s1 | 94.4% | 102% | 100% | 101% | 93.3% | 97.3% | 89.1% | 108% | 100% | 99.7%
4 | COc1ccc(C/C(C)=C(\c2ccc(Cl)cc2)c2ccc(OCCN3CCCCC3)cc2)cc1 | 80.6% | 90.6% | 94.9% | 81.4% | 102% | 103% | 99.9% | 114% | 86.8% | 108%
5 | COC(=O)c1nc(-c2ccccc2)oc1S(=O)(=O)Cc1ccccc1 | -11.5% (active) | 84.5% | 90.1% | 102% | 101% | 97.6% | 85.6% | 41.1% | 110% | 97%
6 | O=C(Nc1ccc(Oc2cccc(Cl)c2)c(Cl)c1)c1cnccn1 | 26.3% | 18.1% | 28% | 60.4% | 38.9% | 83.3% | 27% | -7.23% (active) | 18.7% | 14.8%
7 | CC(C)c1ccc(Cc2cnc(NC(=O)c3cc(Br)cs3)s2)cc1 | 16.8% | 22.6% | 35.5% | 53.7% | 54.3% | 28.6% | 38% | 15.6% | 19.8% | 6.8% (active)
8 | Cc1cc(N2CCN(CC(=O)Nc3ccc4c(ccn4C)c3)CC2)nc(N2CCCCCC2)n1 | 122% | 76.1% | 83.3% | 100% | 92.2% | 84.4% | 83.5% | 82.6% | 96.8% | 91.5%
9 | c1ccc([P+](c2ccccc2)(c2ccccc2)c2ccc3c4ccc([P+](c5ccccc5)(c5ccccc5)c5ccccc5)c5cccc(c6cccc2c63)c54)cc1 | 14.7% | -8.35% (active) | 14.2% | 24.3% | 23.6% | -7.17% (active) | 6.28% (active) | 19.3% | 15.8% | 72%
10 | CCOc1ccc(NC(=O)CSc2oc(-c3ccccc3)nc2S(=O)(=O)c2ccc(C)cc2)cc1 | 41.3% | 71.3% | 40.2% | 101% | 51.1% | 83.3% | 95% | 56.8% | 59.9% | 58.9%
11 | CCO/C=N/C1=C(C#N)C(c2ccc(Cl)cc2)c2sc3c(F)cccc3c2O1 (stereo not given) | 36.8% | 54.2% | 77.8% | 89.2% | 77.6% | 81.9% | 60.7% | 25.3% | 55.6% | 39.6%
12 | Cn1c(=O)c2nc(/C=C/c3ccccc3)c(=O)[nH]c2n(C)c1=S | 111% | 110% | 105% | 110% | 107% | 118% | 107% | 116% | 107% | 106%
13 | Nc1ncnc2c1C(c1ccc(Br)cc1)c1sc3c(F)cccc3c1O2 (stereo not given) | 85.6% | 100% | 101% | 99.8% | 87.4% | 102% | 81.6% | 103% | 94.8% | 96.1%
14 | c1cc2c(ccc3[nH]c(-c4ccc5[nH]ncc5c4)c4c(c32)CCCC4)n1 | -7.05% (active) | 45.8% | 64.4% | 80.4% | 80.7% | 63.4% | 67.6% | 72.5% | 75.7% | 83.2%
15 | C=CCN=c1sc2c(n1NC(=O)c1cc3ccc1CCc1ccc(cc1)CC3)C(=O)c1ccccc1C2=O | -8.54% (active) | -27.7% (active) | 5.6% (active) | -65.7% (active) | -96.3% (active) | 55.7% | -20.5% (active) | -26.4% (active) | -9.43% (active) | -12.8% (active)
16 | COc1cc2c(c(OC)c1OC)CCC(c1cccc(NC(=O)c3ccc(Br)cc3)c1)O2 (stereo not given) | 35% | 56.8% | 85.3% | 93.3% | 67.4% | 75% | 71% | 90.8% | 90.4% | 84.1%
17 | O=S(=O)(Nc1ccc(Cl)c(C(F)(F)F)c1)c1ccc(-c2cnc(C3CC3)o2)cc1 | 3.51% (active) | 8.83% (active) | 5.21% (active) | 19.2% | 25.7% | 0.753% (active) | 24.3% | 9.38% (active) | -1.41% (active) | 2.96% (active)
18 | COC(=O)[C@@H](CCCCNC(=O)[C@]12CCC(C)(C)C[C@@H]1C1=CC[C@@H]3[C@@]4(C)C/C(=C/c5ccco5)C(=O)C(C)(C)[C@@H]4CC[C@@]3(C)[C@]1(C)CC2)NC(=O)[C@]12CCC(C)(C)C[C@@H]1C1=CC[C@@H]3[C@@]4(C)C/C(=C/c5ccco5)C(=O)C(C)(C)[C@@H]4CC[C@@]3(C)[C@]1(C)CC2 | 87.9% | 100% | 104% | 108% | 127% | 106% | 107% | 115% | 104% | 112%
19 | CCCC/C=C/[C@@H]1C[C@H]1CCO | 100% | 99.3% | 100% | 89.1% | 107% | 91.8% | 100% | 109% | 101% | 104%
20 | COC(=O)C1Cc2ccccc2CN1C(=O)c1ccc2c(c1)Cc1ccccc1-2 (stereo not given) | 57.2% [50 µM] | 18.1% [50 µM] | 32.4% [50 µM] | 62.4% [50 µM] | 20.2% [50 µM] | 86% [50 µM] | 42.8% [50 µM] | 47% [50 µM] | 70.4% [50 µM] | 25.6% [50 µM]
21 | O=C(Nn1c2c(sc1=NC1CC1)C(=O)c1ccccc1C2=O)c1cc2ccc1CCc1ccc(cc1)CC2 | 29.4% | 19.5% | 3.79% (active) | 111% | 40.5% | 59.1% | 34.6% | 1.11% (active) | 46.2% | 17.8%
22 | C=C1CC[C@@H]2[C@](C)(COC(C)=O)[C@H](OC(C)=O)CC[C@@]2(C)[C@@H]1CC(Nc1ccc(S(=O)(=O)Nc2ncccn2)cc1)C1=CCOC1=O (stereo not given in full) | -4.43% (active) | -12.7% (active) | 3.81% (active) | -1.98% (active) | 42.7% | 84.7% | 7.21% (active) | -80.6% (active) | 51.2% | 16.1%
23 | Cn1c(=O)cc2c3c(c(NCCCO)ccc31)C(=O)c1ccccc1-2 | 13.4% | 54.6% | 33.2% | 65.6% | 47.7% | 51.6% | 41.8% | 54.4% | 60.2% | 57.1%
24 | COc1ccc2c(c1)c(-c1nc(-c3c[nH]c4ccncc34)cs1)cn2C | -26% (active) | -36.7% (active) | -52.2% (active) | -72.9% (active) | -71.4% (active) | 106% | -83.8% (active) | -90.5% (active) | -48.3% (active) | -52.8% (active)
25 | O=C1Nc2ccc(C(=O)O)cc2/C1=N/c1nnc(Sc2ccccc2)s1 | 87.8% | 99.1% | 98.8% | 113% | 111% | 109% | 99.7% | 105% | 96.8% | 110%
26 | O=C(CN1CCOCC1)Nc1nc(-c2cc3ccccc3oc2=O)cs1 | 102% | 104% | 99.4% | 95.5% | 102% | 116% | 87.9% | 105% | 92.8% | 103%
